# In PubChem BioAssay (NCI):
# About 79,000 compounds went through this panel and 15% of them were active in at least one assay; those are over-represented in the sample as a whole. Values without a mark were called inactive. Active and inactive are the calls of the source. Rule as the data show it: active = growth inhibition above about 70%; inactive = the rest.
# Tests used:
# [1] = NCI Yeast Anticancer Drug Screen. Data for the rad52 strain (AID 147);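 also: 0% = growth of vehicle-treated control cultures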; settings: S. cerevisiae rad52 mutant growth inhibition, hits give high values
# Summary of the method: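 Screen used a yeast mutant impaired in DNA repair. After compound exposure, growth was measured. Values reflect inhibition compared with vehicle-treated cells.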
# [2] = NCI Yeast Anticancer Drug Screen. Data for the wt1 strain (AID 149);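 also: 0% = growth of vehicle-treated wt1 cultures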; settings: S. cerevisiae wt1 strain (SPY 50644) growth inhibition, hits give high values
# Summary of the method: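 Growth inhibition read against vehicle controls after compound exposure of the wt1 yeast strain.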
# [3] = NCI Yeast Anticancer Drug Screen. Data for the rad50EPP+ strain (AID 151);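 also: 0% = growth of vehicle-treated control cultures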; settings: S. cerevisiae rad50 mutant strain, hits give high values
# Summary of the method: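 Exposing the rad50EPP+ strain to each compound, growth was compared with vehicle-only cultures to give inhibition.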
# [4] = NCI Yeast Anticancer Drug Screen. Data for the mgt1 strain (AID 153); settings: S. cerevisiae mgt1 mutant growth inhibition, hits give high values
# Summary of the method: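 Genetically defined yeast (mgt1) treated with compound; inhibition of growth expressed against vehicle-treated controls.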
# [5] = NCI Yeast Anticancer Drug Screen. Data for the rad50 strain (AID 155);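 also: 0% = growth of vehicle-only cultures of the same strain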; settings: S. cerevisiae rad50 strain growth inhibition, hits give high values
# Summary of the method: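 Readout: growth inhibition relative to vehicle-treated cultures. Compound exposure was carried out in a genetically defined yeast strain deficient in DNA damage repair.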
# [6] = NCI Yeast Anticancer Drug Screen. Data for the mec2-1 strain (AID 157); settings: S. cerevisiae mec2-1 strain, hits give high values
# Summary of the method: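 Readout is yeast growth inhibition, normalised to vehicle-treated controls, in the mec2-1 strain exposed to compound.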
# [7] = NCI Yeast Anticancer Drug Screen. Data for the rad14 strain (AID 159);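 also: 0% = growth of vehicle-treated control cultures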; settings: S. cerevisiae rad14 strain growth inhibition, hits give high values
# Summary of the method: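 Growth inhibition vs vehicle controls; genetically altered yeast strain (DNA damage repair defect) treated with test compounds.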
# [8] = NCI Yeast Anticancer Drug Screen. Data for the sgs1 mgt1 strain (AID 161);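 also: 0% = growth of cultures given vehicle only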; settings: S. cerevisiae sgs1 mgt1 strain, hits give high values
# Summary of the method: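 Yeast cells carrying a defined DNA-repair defect were exposed to test compounds. Growth inhibition was measured relative to vehicle-treated controls.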
# [9] = NCI Yeast Anticancer Drug Screen. Data for the CLN2oe strain (AID 163);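 also: 0% = growth of vehicle-only control cultures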; settings: S. cerevisiae CLN2oe strain, hits give high values
# Summary of the method: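 Values reflect how much compound exposure reduced yeast growth, referenced to vehicle-exposed cells. Assay organism is a strain with a defined genetic change affecting cell-cycle control.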
# [10] = NCI Yeast Anticancer Drug Screen. Data for the cln2 rad14 strain (AID 165);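 also: 0% = growth equal to vehicle treated cultures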; settings: S. cerevisiae cln2 rad14 strain, hits give high values
# Summary of the method: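 Relative to vehicle controls, growth inhibition of compound-treated cln2 rad14 yeast was recorded.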
# [11] = NCI Yeast Anticancer Drug Screen. Data for the bub3 strain (AID 167); settings: S. cerevisiae bub3 mutant strain, hits give high values
# Summary of the method: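 Readout: yeast growth inhibition, expressed relative to vehicle-only wells. The test organism is a mutant strain from a panel with lesions in DNA repair or checkpoint genes.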
# [12] = NCI Yeast Anticancer Drug Screen. Data for the wt2 strain (AID 169);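 also: 0% = growth of vehicle-treated yeast cultures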; settings: S. cerevisiae wt2 strain growth inhibition, hits give high values
# Summary of the method: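 Values express reduction in yeast growth under compound treatment, referenced to vehicle-treated cells.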
# [13] = NCI Yeast Anticancer Drug Screen. Data for the mlh1 strain (AID 171);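 also: 0% = growth of vehicle-treated control cultures of the same strain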; settings: S. cerevisiae mlh1 strain growth inhibition, hits give high values
# Summary of the method: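 Steps: expose the defined-mutant yeast strain to compound; expose a parallel culture to vehicle; measure growth; express compound effect as inhibition relative to the vehicle culture.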
# [14] = NCI Yeast Anticancer Drug Screen. Data for the sgs1 strain (AID 173);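 also: 0% = growth of vehicle-only control cultures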; settings: S. cerevisiae sgs1 mutant, hits give high values
# Summary of the method: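 Treat defined-mutant yeast with compound; measure growth; calculate inhibition relative to vehicle-treated cells.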
# [15] = NCI Yeast Anticancer Drug Screen. Data for the mlh1 rad18 strain (AID 175); settings: S. cerevisiae mlh1 rad18 strain growth inhibition, hits give high values
# Summary of the method: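 Test agents were incubated with a yeast strain of defined genotype (DNA damage repair defect). Inhibition of growth was derived by comparison with vehicle-exposed cultures.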
# [16] = NCI Yeast Anticancer Drug Screen. Data for the rad18 strain (AID 177); settings: S. cerevisiae rad18 mutant growth inhibition, hits give high values
# Summary of the method: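 A genetically defined yeast mutant impaired in DNA damage repair was treated with test compounds, then its growth was measured against cultures receiving vehicle alone.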
# [17] = at 5.0 µM (retest, dose inferred, filed as 0.5)
# [18] = at 50.0 µM (retest, dose inferred, filed as 5.0)
structure (smiles),measurement,setting,value
Nc1ccccc1C(=O)OCCc1ccccc1,growth inhibition,[1]; at 1.2 µM,-9%
same,growth inhibition,[1]; at 3.7 µM,-4%
same,growth inhibition,[1]; at 11.0 µM,-21%
same,growth inhibition,[1]; at 33.0 µM,-3%
same,growth inhibition,[1]; at 100.0 µM,91% (active)
same,growth inhibition,[2]; at 1.2 µM,-25%
same,growth inhibition,[2]; at 3.7 µM,-6%
same,growth inhibition,[2]; at 11.0 µM,-23%
same,growth inhibition,[2]; at 33.0 µM,-26%
same,growth inhibition,[2]; at 100.0 µM,92% (active)
same,growth inhibition,[3]; at 1.2 µM,-23%
same,growth inhibition,[3]; at 3.7 µM,-9%
same,growth inhibition,[3]; at 11.0 µM,13%
same,growth inhibition,[3]; at 33.0 µM,22%
same,growth inhibition,[3]; at 100.0 µM,73% (active)
same,growth inhibition,[4]; at 1.2 µM,-74%
same,growth inhibition,[4]; at 3.7 µM,-63%
same,growth inhibition,[4]; at 11.0 µM,-62%
same,growth inhibition,[4]; at 33.0 µM,-52%
same,growth inhibition,[4]; at 100.0 µM,96% (active)
same,growth inhibition,[5]; at 1.2 µM,-3%
same,growth inhibition,[5]; at 3.7 µM,-7%
same,growth inhibition,[5]; [17],36%
same,growth inhibition,[5]; at 11.0 µM,-31%
same,growth inhibition,[5]; at 33.0 µM,13%
same,growth inhibition,[5]; [18],93% (active)
same,growth inhibition,[5]; at 50.0 µM,82.9% (active)
same,growth inhibition,[5]; at 100.0 µM,97% (active)
same,growth inhibition,[6]; at 1.2 µM,-8%
same,growth inhibition,[6]; at 3.7 µM,-4%
same,growth inhibition,[6]; [17],38%
same,growth inhibition,[6]; at 11.0 µM,-6%
same,growth inhibition,[6]; at 33.0 µM,13%
same,growth inhibition,[6]; [18],99% (active)
same,growth inhibition,[6]; at 50.0 µM,48.1%
same,growth inhibition,[6]; at 100.0 µM,85% (active)
same,growth inhibition,[7]; at 1.2 µM,-19%
same,growth inhibition,[7]; at 3.7 µM,-10%
same,growth inhibition,[7]; at 11.0 µM,-21%
same,growth inhibition,[7]; at 33.0 µM,-12%
same,growth inhibition,[7]; at 100.0 µM,97% (active)
same,growth inhibition,[8]; [17],-17%
same,growth inhibition,[8]; [18],74% (active)
same,growth inhibition,[8]; at 50.0 µM,68%
same,growth inhibition,[9]; at 1.2 µM,19%
same,growth inhibition,[9]; at 3.7 µM,17%
same,growth inhibition,[9]; at 11.0 µM,14%
same,growth inhibition,[9]; at 33.0 µM,-1%
same,growth inhibition,[9]; at 100.0 µM,91% (active)
same,growth inhibition,[10]; [17],62%
same,growth inhibition,[10]; [18],76% (active)
same,growth inhibition,[10]; at 50.0 µM,44.5%
same,growth inhibition,[11]; at 1.2 µM,-10%
same,growth inhibition,[11]; at 3.7 µM,0%
same,growth inhibition,[11]; [17],12%
same,growth inhibition,[11]; at 11.0 µM,-1%
same,growth inhibition,[11]; at 33.0 µM,5%
same,growth inhibition,[11]; [18],78% (active)
same,growth inhibition,[11]; at 50.0 µM,89.5% (active)
same,growth inhibition,[11]; at 100.0 µM,76% (active)
same,growth inhibition,[12]; at 1.2 µM,-16%
same,growth inhibition,[12]; at 3.7 µM,-15%
same,growth inhibition,[12]; at 11.0 µM,3%
same,growth inhibition,[12]; at 33.0 µM,-12%
same,growth inhibition,[12]; at 100.0 µM,94% (active)
same,growth inhibition,[13]; at 1.2 µM,-15%
same,growth inhibition,[13]; at 3.7 µM,-17%
same,growth inhibition,[13]; at 11.0 µM,-18%
same,growth inhibition,[13]; at 33.0 µM,-7%
same,growth inhibition,[13]; at 100.0 µM,97% (active)
same,growth inhibition,[14]; at 1.2 µM,-38%
same,growth inhibition,[14]; at 3.7 µM,-32%
same,growth inhibition,[14]; at 11.0 µM,-32%
same,growth inhibition,[14]; at 33.0 µM,-28%
same,growth inhibition,[14]; at 100.0 µM,94% (active)
same,growth inhibition,[15]; [17],34%
same,growth inhibition,[15]; [18],87% (active)
same,growth inhibition,[15]; at 50.0 µM,85.7% (active)
same,growth inhibition,[16]; at 1.2 µM,-58%
same,growth inhibition,[16]; at 3.7 µM,-22%
same,growth inhibition,[16]; at 11.0 µM,-29%
same,growth inhibition,[16]; at 33.0 µM,-24%
same,growth inhibition,[16]; at 100.0 µM,87% (active)
Cc1ccc2c(c1N)C(=O)c1ccccc1C2=O,growth inhibition,[1]; at 1.2 µM,8%
same,growth inhibition,[1]; at 3.7 µM,22%
same,growth inhibition,[1]; at 11.0 µM,47%
same,growth inhibition,[1]; at 33.0 µM,73% (active)
same,growth inhibition,[1]; at 100.0 µM,73% (active)
same,growth inhibition,[2]; at 1.2 µM,-3%
same,growth inhibition,[2]; at 3.7 µM,-1%
same,growth inhibition,[2]; at 11.0 µM,6%
same,growth inhibition,[2]; at 33.0 µM,5%
same,growth inhibition,[2]; at 100.0 µM,5%
same,growth inhibition,[3]; at 1.2 µM,22%
same,growth inhibition,[3]; at 3.7 µM,45%
same,growth inhibition,[3]; at 11.0 µM,69%
same,growth inhibition,[3]; at 33.0 µM,78% (active)
same,growth inhibition,[3]; at 100.0 µM,76% (active)
same,growth inhibition,[4]; at 1.2 µM,-3%
same,growth inhibition,[4]; at 3.7 µM,-3%
same,growth inhibition,[4]; at 11.0 µM,6%
same,growth inhibition,[4]; at 33.0 µM,-8%
same,growth inhibition,[4]; at 100.0 µM,6%
same,growth inhibition,[5]; at 1.2 µM,5%
same,growth inhibition,[5]; at 3.7 µM,19%
same,growth inhibition,[5]; [17],59%
same,growth inhibition,[5]; at 11.0 µM,40%
same,growth inhibition,[5]; at 33.0 µM,62%
same,growth inhibition,[5]; [18],91% (active)
same,growth inhibition,[5]; at 50.0 µM,30.5%
same,growth inhibition,[5]; at 100.0 µM,63%
same,growth inhibition,[6]; at 1.2 µM,2%
same,growth inhibition,[6]; at 3.7 µM,4%
same,growth inhibition,[6]; [17],8%
same,growth inhibition,[6]; at 11.0 µM,8%
same,growth inhibition,[6]; at 33.0 µM,11%
same,growth inhibition,[6]; [18],36%
same,growth inhibition,[6]; at 50.0 µM,42%
same,growth inhibition,[6]; at 100.0 µM,15%
same,growth inhibition,[7]; at 1.2 µM,3%
same,growth inhibition,[7]; at 3.7 µM,5%
same,growth inhibition,[7]; at 11.0 µM,8%
same,growth inhibition,[7]; at 33.0 µM,9%
same,growth inhibition,[7]; at 100.0 µM,16%
same,growth inhibition,[8]; [17],7%
same,growth inhibition,[8]; [18],42%
same,growth inhibition,[8]; at 50.0 µM,45.2%
same,growth inhibition,[10]; [17],6%
same,growth inhibition,[10]; [18],14%
same,growth inhibition,[10]; at 50.0 µM,40.8%
same,growth inhibition,[11]; at 1.2 µM,2%
same,growth inhibition,[11]; at 3.7 µM,13%
same,growth inhibition,[11]; [17],-9%
same,growth inhibition,[11]; at 11.0 µM,31%
same,growth inhibition,[11]; at 33.0 µM,37%
same,growth inhibition,[11]; [18],62%
same,growth inhibition,[11]; at 50.0 µM,61.4%
same,growth inhibition,[11]; at 100.0 µM,35%
same,growth inhibition,[12]; at 1.2 µM,-3%
same,growth inhibition,[12]; at 3.7 µM,1%
same,growth inhibition,[12]; at 11.0 µM,6%
same,growth inhibition,[12]; at 33.0 µM,10%
same,growth inhibition,[12]; at 100.0 µM,8%
same,growth inhibition,[13]; at 1.2 µM,-3%
same,growth inhibition,[13]; at 3.7 µM,-1%
same,growth inhibition,[13]; at 11.0 µM,10%
same,growth inhibition,[13]; at 33.0 µM,5%
same,growth inhibition,[13]; at 100.0 µM,4%
same,growth inhibition,[14]; at 1.2 µM,-4%
same,growth inhibition,[14]; at 3.7 µM,-3%
same,growth inhibition,[14]; at 11.0 µM,1%
same,growth inhibition,[14]; at 33.0 µM,7%
same,growth inhibition,[14]; at 100.0 µM,5%
same,growth inhibition,[15]; [17],15%
same,growth inhibition,[15]; [18],45%
same,growth inhibition,[15]; at 50.0 µM,71.8% (active)
same,growth inhibition,[16]; at 1.2 µM,-4%
same,growth inhibition,[16]; at 3.7 µM,1%
same,growth inhibition,[16]; at 11.0 µM,5%
same,growth inhibition,[16]; at 33.0 µM,3%
same,growth inhibition,[16]; at 100.0 µM,13%
